# Laboratory results: the supplement of paper PMC12494721
# Counter-ions that a name gives are not always drawn.
# How the values were obtained:
# Conditions in all cases: incubation time: 27 h, anaerobic, 37 °C;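 for the amine columns active = adjusted P below 0.05 in both replicates with a change the same way and a mean fold change under 0.8 or over 1.25; inactive = the rest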
# [1] = tested on: Clostridium sporogenes DSM 1664; assay: growth (OD595) fold change vs plate DMSO controls (fold change (ratio)); higher = more growth
# Procedure, shortened: (§1)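 The reported measure is growth: the fold change against the median of DMSO controls on the plate. Absorbance at 595 nm from anaerobic 96-well mGAM cultures grown for 27 h at 37 °C was blank-subtracted, corrected for background with 20 µM compound solutions in water, and converted to OD with a calibration factor of 5. Fold changes above 1.5 appear as NA, and values are the mean of 2 biological replicates.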
# [2] = tested on: Escherichia coli IAI1; assay: as above
# Procedure, shortened: as §1
# [3] = tested on: Klebsiella aerogenes DSM 30053; assay: as above
# Procedure, shortened: as §1
# [4] = tested on: Ruminococcus gnavus DSM 108212; assay: as above
# Procedure, shortened: as §1
# [5] = tested on: Klebsiella aerogenes DSM 30053; assay: fold change of Histamine concentration vs plate DMSO controls (fold change (ratio)); higher = more amine produced, active = hit call of the paper (significant change in both replicates, either direction)
# Procedure, shortened: (§2)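 Extracts of whole anaerobic mGAM cultures were analysed for amines by LC–triple-quadrupole MS with dynamic MRM and external calibration curves, with drift corrected within batch. Four gut strains were grown at 37 °C for 27 h in 80 µL wells with compounds at 20 µM final, sweeteners at 50 µM final. Each value expresses fold change over plate DMSO controls. The average of 2 biological replicates is shown.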
# [6] = tested on: Clostridium sporogenes DSM 1664; assay: fold change of Tryptamine concentration vs plate DMSO controls (fold change (ratio)); higher = more amine produced, active = hit call of the paper (significant change in both replicates, either direction)
# Procedure, shortened: as §2
# [7] = tested on: Ruminococcus gnavus DSM 108212; assay: as above
# Procedure, shortened: as §2
# [8] = tested on: Escherichia coli IAI1; assay: fold change of Putrescine concentration vs plate DMSO controls (fold change (ratio)); higher = more amine produced, active = hit call of the paper (significant change in both replicates, either direction)
# Procedure, shortened: as §2
# [9] = tested on: Klebsiella aerogenes DSM 30053; assay: as above
# Procedure, shortened: as §2
# [10] = tested on: Escherichia coli IAI1; assay: fold change of Cadaverine concentration vs plate DMSO controls (fold change (ratio)); higher = more amine produced, active = hit call of the paper (significant change in both replicates, either direction)
# Procedure, shortened: as §2
# [11] = tested on: Klebsiella aerogenes DSM 30053; assay: as above
# Procedure, shortened: as §2
# [12] = tested on: Ruminococcus gnavus DSM 108212; assay: fold change of 2-Phenylethylamine concentration vs plate DMSO controls (fold change (ratio)); higher = more amine produced, active = hit call of the paper (significant change in both replicates, either direction)
# Procedure, shortened: as §2
SMILES,growth [1],growth [2],growth [3],growth [4],fold change of Histamine concentration [5],fold change of Tryptamine concentration [6],fold change of Tryptamine concentration [7],fold change of Putrescine concentration [8],fold change of Putrescine concentration [9],fold change of Cadaverine concentration [10],fold change of Cadaverine concentration [11],fold change of 2-Phenylethylamine concentration [12]
CC(C[N+](C)(C)C)OC(N)=O (centres undefined) [Bethanechol chloride] (20 µM),0.85,0.962,0.937,0.707,0.98 (inactive),1.01 (inactive),1.01 (inactive),1.03 (inactive),1.01 (inactive),1 (inactive),1 (inactive),1.01 (inactive)
Nc1ccc(C(=O)NCC(=O)O)cc1 [Aminohippuric acid] (20 µM),0.256,0.163,0,0.295,0.944 (inactive),0.982 (inactive),1.03 (inactive),1.04 (inactive),1.01 (inactive),0.988 (inactive),1.01 (inactive),1.03 (inactive)
CCOc1ccccc1OC(c1ccccc1)C1CNCCO1 (centres undefined) [Reboxetine mesylate] (20 µM),1.03,1.16,1.07,1.08,1.01 (inactive),0.997 (inactive),1.04 (inactive),1.03 (inactive),1.01 (inactive),0.926 (inactive),1 (inactive),1.03 (inactive)
CC(=C(CCO)SSCC1CCCO1)N(C=O)Cc1cnc(C)nc1N (stereo in doubt) [Fursultiamine hydrochloride] (20 µM),1.08,1.03,0.989,0.992,1.04 (inactive),0.983 (inactive),0.969 (inactive),1.09 (inactive),1.01 (inactive),0.973 (inactive),0.986 (inactive),0.967 (inactive)
CC(=O)Nc1c(I)c(C(=O)N[C@H]2C(O)O[C@H](CO)[C@@H](O)[C@@H]2O)c(I)c(N(C)C(C)=O)c1I (some centres undefined) [Metrizamide] (20 µM),1.03,1.22,1.04,0.799,0.994 (inactive),1.05 (inactive),1.06 (inactive),1.22 (inactive),0.994 (inactive),0.971 (inactive),1 (inactive),1.08 (inactive)
CCn1nc(C(=O)O)c(=O)c2cc3c(cc21)OCO3 [Cinoxacin] (20 µM),0.547,0.0392,0.544,1.06,0.506 (active),0.724 (active),1 (inactive),0.749 (inactive),1.06 (inactive),1.61 (active),1.01 (inactive),1 (inactive)
COc1cc(C(=O)OCCCN2CCCN(CCCOC(=O)c3cc(OC)c(OC)c(OC)c3)CC2)cc(OC)c1OC [Dilazep dihydrochloride] (20 µM),1.06,1.07,0.99,0.894,0.938 (inactive),1.08 (inactive),1.09 (inactive),1.01 (inactive),0.937 (inactive),0.968 (inactive),1.01 (inactive),1.12 (inactive)
CC1=C(CC(=O)O)c2cc(F)ccc2/C1=C\c1ccc([S+](C)[O-])cc1 (centres undefined) [Sulindac] (20 µM),1.15,1.08,1.02,1.3,0.931 (inactive),1.04 (inactive),1.03 (inactive),1.02 (inactive),0.951 (inactive),0.995 (inactive),1.02 (inactive),1 (inactive)
Cc1onc(-c2ccccc2)c1C(=O)N[C@@H]1C(=O)N2[C@@H]1SC(C)(C)[C@@H]2C(=O)O [Oxacillin sodium] (20 µM),0,0.994,1.01,0,0.996 (inactive),0.0257 (active),0.0465 (active),0.949 (inactive),0.992 (inactive),1.01 (inactive),0.984 (inactive),0.0469 (active)
NC(=O)c1ncn([C@@H]2O[C@H](CO)[C@@H](O)[C@H]2O)c1O [Mizoribine] (20 µM),0.99,1.06,1.06,1,0.951 (inactive),1.02 (inactive),1.01 (inactive),1.02 (inactive),1.02 (inactive),0.997 (inactive),1.01 (inactive),0.982 (inactive)
CN(C)CCOC(C)(c1ccccc1)c1ccccn1 (centres undefined) [Doxylamine succinate] (20 µM),1.13,0.972,1.01,1.05,1.01 (inactive),0.943 (inactive),0.988 (inactive),1.01 (inactive),1.01 (inactive),0.924 (inactive),1 (inactive),0.891 (inactive)
CN(C)CCN(Cc1ccccc1)c1ccccn1 [Tripelennamine hydrochloride] (20 µM),1.03,0.99,1.02,0.946,0.957 (inactive),1.01 (inactive),1.02 (inactive),0.85 (inactive),1.01 (inactive),1.38 (active),1 (inactive),1.03 (inactive)
